Assay results from the supplement of paper PMC10849652.
Of roughly 7,900 targets only a part is listed; those with a hit were picked by preference. About 0.6% of all pairs of compound and target were hits.

What was measured:
Experiment in all cases: log2 fold change, soluble protein after heating vs DMSO (PISA); higher = thermal stabilisation; K562 cells, 10 uM, 30 min; active = over 0.2 and 3.5 SD of the protein, either way, in both replicates (recomputed)
[1] = compound: CC[C@@H]1C(=O)N(C)c2cnc(Nc3ccc(C(=O)NC4CCN(C)CC4)cc3OC)nc2N1C1CCCC1
Method in brief: (§1)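 For each measurement, 10 μM compound was applied for 30 min to K562 cells at 2×10^6 cells/mL. Aliquots were heated for 3 min across 48°C-58°C, pooled, and extracted in PBS with 0.5% NP-40 at 4°C; the supernatant after 21,000xg for 90 min was soluble protein. This was quantified by TMTpro 16plex LC-MS/MS with channel sums equalised, and thermal stability was reported relative to control samples from duplicates, on a log2 fold-change scale.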

volasertib = compound: CC[C@@H]1C(=O)N(C)c2cnc(Nc3ccc(C(=O)N[C@H]4CC[C@H](N5CCN(CC6CC6)CC5)CC4)cc3OC)nc2N1C(C)C [volasertib]
Method in brief: as §1

[2] = compound: CC[C@H](C)N1C=C(C2=C(C=C(C=C21)C3=CN=C(C=C3)N4CCNCC4)C(=O)NCC5=C(C=C(NC5=O)C)C)C
Method in brief: as §1

epoxomicin = compound: CC[C@H](C)[C@@H](C(=O)N[C@@H]([C@@H](C)O)C(=O)N[C@@H](CC(C)C)C(=O)[C@]1(CO1)C)NC(=O)[C@H]([C@@H](C)CC)N(C)C(=O)C [epoxomicin]
Method in brief: as §1

[3] = compound: CCn1c(C(=O)N(C2CC2)C2CC2)cc2c3c(ncn3C)c(Nc3cc(C)n(C)n3)nc21
Method in brief: as §1

[4] = compound: CCn1cc(-c2ccnc3[nH]c(-c4cccc(CN(C)C)c4)cc23)c(-c2ccc(NC(=O)N(C)C)cc2)n1
Method in brief: as §1

[5] = compound: CN(C)CC(=O)Nc1ccc2[nH]c(=O)c3ccccc3c2c1
Method in brief: as §1

rosiglitazone = compound: CN(CCOC1=CC=C(C=C1)C[C@H]2C(=O)NC(=O)S2)C3=CC=CC=N3 (racemic) [rosiglitazone]
Method in brief: as §1

[6] = compound: CN1C2=C(C3=C1C(=O)N(N=C3)CC4=CC(=CC=C4)N)SC(=C2)S(=O)C
Method in brief: as §1

[7] = compound: CN1CCC(CNc2ccc3ncc(-c4cccc(OC(F)(F)F)c4)n3n2)CC1
Method in brief: as §1

saracatinib = compound: CN1CCN(CCOc2cc(OC3CCOCC3)c3c(Nc4c(Cl)ccc5c4OCO5)ncnc3c2)CC1 [saracatinib]
Method in brief: as §1

sotrastaurin = compound: CN1CCN(c2nc(C3=C(c4c[nH]c5ccccc45)C(=O)NC3=O)c3ccccc3n2)CC1 [sotrastaurin]
Method in brief: as §1

alvocidib = compound: CN1CC[C@H](c2c(O)cc(O)c3c(=O)cc(-c4ccccc4Cl)oc23)[C@H](O)C1 [alvocidib]
Method in brief: as §1

Tubastatin A = compound: CN1CCc2c(c3ccccc3n2Cc2ccc(C(=O)NO)cc2)C1 [Tubastatin A]
Method in brief: as §1

[8] = compound: CNC(=O)C1=CC=CC=C1NC2=NC(=NC=C2Cl)NC3=C(C=C(C=C3)N4CCOCC4)OC
Method in brief: as §1

defactinib = compound: CNC(=O)c1ccc(Nc2ncc(C(F)(F)F)c(NCc3nccnc3N(C)S(C)(=O)=O)n2)cc1 [defactinib]
Method in brief: as §1

rucaparib = compound: CNCc1ccc(-c2[nH]c3cc(F)cc4c3c2CCNC4=O)cc1 [rucaparib]
Method in brief: as §1

[9] = compound: CNc1nc(-c2ccc3c(N)n[nH]c3c2)cc(N2C[C@@H](C(=O)NC3CCCCC3)CC[C@H]2C)n1
Method in brief: as §1

encorafenib = compound: COC(=O)N[C@@H](C)CNc1nccc(-c2cn(C(C)C)nc2-c2cc(Cl)cc(NS(C)(=O)=O)c2F)n1 [encorafenib]
Method in brief: as §1

[10] = compound: COC(=O)[C@H](CCSC)NC(=O)C1=C(C=C(C=C1)NC[C@H](CS)N)C2=CC=CC=C2
Method in brief: as §1

Measured: log2 fold change

CMTR1 (UniProt Q8N1G2)
Chain of UniProt Q8N1G2 (Q8N1G2 whole entry, looked up): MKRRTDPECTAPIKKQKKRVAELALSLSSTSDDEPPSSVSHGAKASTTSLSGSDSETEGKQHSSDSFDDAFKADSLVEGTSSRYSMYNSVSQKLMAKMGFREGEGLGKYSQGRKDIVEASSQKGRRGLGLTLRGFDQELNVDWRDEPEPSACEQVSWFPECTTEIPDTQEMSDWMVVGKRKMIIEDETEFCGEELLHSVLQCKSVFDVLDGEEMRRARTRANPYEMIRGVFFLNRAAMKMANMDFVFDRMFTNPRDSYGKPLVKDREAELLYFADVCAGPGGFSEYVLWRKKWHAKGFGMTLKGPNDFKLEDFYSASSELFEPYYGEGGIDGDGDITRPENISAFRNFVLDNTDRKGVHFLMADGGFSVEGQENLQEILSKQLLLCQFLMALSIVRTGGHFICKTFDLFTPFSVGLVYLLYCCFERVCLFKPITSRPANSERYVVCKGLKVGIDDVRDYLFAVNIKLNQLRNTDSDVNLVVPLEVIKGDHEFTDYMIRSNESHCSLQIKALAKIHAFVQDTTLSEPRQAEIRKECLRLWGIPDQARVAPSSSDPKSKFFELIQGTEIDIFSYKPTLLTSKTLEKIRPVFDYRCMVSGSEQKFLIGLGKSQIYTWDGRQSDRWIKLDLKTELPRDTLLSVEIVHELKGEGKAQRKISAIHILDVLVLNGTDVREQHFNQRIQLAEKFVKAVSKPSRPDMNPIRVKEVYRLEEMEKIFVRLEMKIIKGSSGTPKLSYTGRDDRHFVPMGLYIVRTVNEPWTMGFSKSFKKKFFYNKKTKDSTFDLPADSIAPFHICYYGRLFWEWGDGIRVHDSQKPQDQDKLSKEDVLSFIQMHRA
inactive: [1] -0.053 | volasertib -0.199 | [2] 0.024 | epoxomicin 0.039 | [3] -0.01 | [4] -0.049 | [5] 0.038 | rosiglitazone 0.03 | [6] -0.055 | [7] -0.037 | saracatinib 0.009 | sotrastaurin 0.018 | alvocidib -0.053 | Tubastatin A -0.052 | [8] 0.045 | defactinib -0.026 | rucaparib 0.003 | [9] 0.099 | encorafenib 0.06 | [10] -0.091

CBX1 (UniProt P83916)
Chain of UniProt P83916 (P83916 whole entry, looked up): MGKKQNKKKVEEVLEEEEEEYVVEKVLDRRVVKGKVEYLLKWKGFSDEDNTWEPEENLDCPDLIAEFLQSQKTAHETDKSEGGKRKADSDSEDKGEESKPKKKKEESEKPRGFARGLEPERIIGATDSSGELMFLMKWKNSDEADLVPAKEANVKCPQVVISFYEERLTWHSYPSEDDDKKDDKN
inactive: [1] 0.001 | volasertib -0.119 | [2] 0.103 | epoxomicin -0.022 | [3] -0.007 | [4] -0.037 | [5] -0.013 | rosiglitazone 0.009 | [6] 0.028 | [7] -0.014 | saracatinib 0.073 | sotrastaurin -0.037 | alvocidib -0.026 | Tubastatin A 0.035 | [8] -0.018 | defactinib -0.143 | rucaparib -0.01 | [9] -0.02 | encorafenib -0.043 | [10] 0

C4orf33 (UniProt Q8N1A6)
inactive: [1] 0.044 | volasertib 0.066 | [2] 0.007 | epoxomicin -0.084 | [3] -0.034 | [4] -0.062 | [5] -0.007 | rosiglitazone 0.155 | [6] 0.009 | [7] -0.027 | saracatinib -0.027 | sotrastaurin -0.091 | alvocidib -0.07 | Tubastatin A -0.024 | [8] 0.048 | defactinib -0.071 | rucaparib 0.091 | [9] 0.013 | encorafenib -0.076 | [10] 0.042

CSTF3 (UniProt Q12996)
Chain of UniProt Q12996 (Q12996 whole entry, looked up): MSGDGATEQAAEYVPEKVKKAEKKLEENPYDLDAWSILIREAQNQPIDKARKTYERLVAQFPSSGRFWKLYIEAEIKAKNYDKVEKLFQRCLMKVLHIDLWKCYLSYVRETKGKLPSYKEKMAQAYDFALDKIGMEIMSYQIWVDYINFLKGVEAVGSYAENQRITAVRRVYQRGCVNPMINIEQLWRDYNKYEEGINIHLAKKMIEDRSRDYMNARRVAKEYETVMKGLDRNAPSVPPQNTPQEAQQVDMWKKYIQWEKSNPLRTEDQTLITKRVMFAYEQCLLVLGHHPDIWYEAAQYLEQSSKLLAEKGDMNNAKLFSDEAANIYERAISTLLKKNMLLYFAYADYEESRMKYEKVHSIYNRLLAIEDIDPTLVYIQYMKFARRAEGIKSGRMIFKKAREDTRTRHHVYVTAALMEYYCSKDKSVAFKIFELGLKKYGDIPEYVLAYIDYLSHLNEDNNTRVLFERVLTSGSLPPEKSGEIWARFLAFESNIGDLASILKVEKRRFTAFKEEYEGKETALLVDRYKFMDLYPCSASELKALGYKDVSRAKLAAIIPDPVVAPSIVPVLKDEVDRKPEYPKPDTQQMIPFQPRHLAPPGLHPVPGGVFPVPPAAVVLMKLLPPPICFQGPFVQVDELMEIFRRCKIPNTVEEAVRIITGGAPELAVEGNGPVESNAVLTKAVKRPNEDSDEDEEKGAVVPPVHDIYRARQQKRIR
inactive: [1] 0.061 | volasertib 0.091 | [2] -0.028 | epoxomicin -0.029 | [3] 0 | [4] -0.038 | [5] -0.002 | rosiglitazone 0.003 | [6] -0.048 | [7] 0.13 | saracatinib 0.001 | sotrastaurin 0.045 | alvocidib 0.078 | Tubastatin A -0.08 | [8] 0.043 | defactinib 0.173 | rucaparib 0.088 | [9] -0.051 | encorafenib -0.022 | [10] 0.002

CRLF3 (UniProt Q8IUI8)
inactive: [1] -0.085 | volasertib -0.277 | [2] 0.067 | epoxomicin 0 | [3] -0.069 | [4] -0.041 | [5] 0.024 | rosiglitazone 0.041 | [6] 0.031 | saracatinib -0.209 | sotrastaurin -0.124 | alvocidib -0.161 | Tubastatin A 0.054 | [8] 0.051 | defactinib -0.076 | rucaparib 0.026 | [9] 0.036 | encorafenib 0.074 | [10] -0.013
active: [7] -0.268

CKB (UniProt P12277)
Chain of UniProt P12277 (P12277 whole entry, looked up): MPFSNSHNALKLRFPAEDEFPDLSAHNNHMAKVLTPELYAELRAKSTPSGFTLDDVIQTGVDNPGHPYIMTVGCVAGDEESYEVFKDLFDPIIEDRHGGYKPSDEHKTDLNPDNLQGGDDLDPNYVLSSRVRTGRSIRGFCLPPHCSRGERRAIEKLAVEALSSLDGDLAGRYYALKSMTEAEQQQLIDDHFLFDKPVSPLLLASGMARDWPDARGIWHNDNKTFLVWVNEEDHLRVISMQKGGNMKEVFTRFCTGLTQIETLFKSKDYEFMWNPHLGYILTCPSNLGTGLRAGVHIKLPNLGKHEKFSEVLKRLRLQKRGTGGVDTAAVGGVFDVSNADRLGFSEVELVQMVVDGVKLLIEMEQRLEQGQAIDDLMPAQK
active: volasertib 0.265
inactive: [1] 0.002 | [2] 0.008 | epoxomicin 0.044 | [3] 0.01 | [4] -0.108 | [5] 0.009 | rosiglitazone 0.03 | [6] -0.111 | [7] -0.056 | saracatinib -0.041 | sotrastaurin 0.019 | alvocidib -0.089 | Tubastatin A -0.004 | [8] -0.016 | defactinib -0.006 | rucaparib -0.059 | [9] 0.043 | encorafenib 0.015 | [10] -0.011

CDAN1 (UniProt Q8IWY9)
inactive: [1] -0.079 | volasertib -0.15 | [2] -0.041 | epoxomicin 0.014 | [3] 0.04 | [4] -0.047 | [5] -0.058 | rosiglitazone 0.045 | [6] -0.022 | [7] -0.001 | saracatinib -0.012 | sotrastaurin -0.03 | alvocidib -0.019 | Tubastatin A 0.009 | [8] -0.029 | defactinib 0.024 | rucaparib 0.085 | [9] -0.006 | encorafenib 0.005 | [10] 0.112

CHP1 (UniProt Q99653)
Chain of UniProt Q99653 (Q99653 whole entry, looked up): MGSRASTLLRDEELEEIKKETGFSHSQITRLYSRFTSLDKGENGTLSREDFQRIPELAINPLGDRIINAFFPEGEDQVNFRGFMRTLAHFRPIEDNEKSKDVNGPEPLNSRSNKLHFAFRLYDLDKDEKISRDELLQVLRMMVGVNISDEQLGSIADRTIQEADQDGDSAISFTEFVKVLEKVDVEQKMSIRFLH
inactive: [1] -0.069 | volasertib -0.036 | [2] 0.033 | epoxomicin 0.061 | [3] -0.006 | [4] -0.007 | [5] 0.063 | rosiglitazone -0.005 | [6] 0.034 | [7] -0.028 | saracatinib -0.09 | sotrastaurin 0.068 | alvocidib -0.046 | Tubastatin A 0.041 | [8] 0.085 | defactinib -0.006 | rucaparib 0.068 | [9] -0.219 | encorafenib -0.016 | [10] 0.021

CERT isoform 3 (UniProt Q9Y5P4)
inactive: [1] 0.06 | volasertib 0.044 | [2] 0.07 | epoxomicin 0.058 | [3] -0.023 | [4] -0.057 | [5] -0.019 | rosiglitazone -0.017 | [6] -0.127 | saracatinib 0.033 | sotrastaurin 0.014 | alvocidib 0.002 | Tubastatin A -0.105 | [8] 0.131 | defactinib -0.097 | rucaparib -0.009 | [9] 0.116 | encorafenib -0.015 | [10] 0.047
active: [7] 0.279

CDK9 isoform 2 (UniProt P50750)
inactive: [1] -0.01 | volasertib 0.078 | [2] 0.064 | epoxomicin -0.06 | [3] 0.016 | [4] -0.092 | [5] -0.042 | rosiglitazone -0.019 | [6] 0.178 | [7] 0.205 | saracatinib -0.028 | sotrastaurin -0.018 | Tubastatin A 0.01 | [8] -0.07 | defactinib 0.03 | rucaparib 0.084 | [9] 0.036 | encorafenib 0.079 | [10] -0.091
active: alvocidib 0.405

CDKN2AIP (UniProt Q9NXV6)
inactive: [1] 0.096 | volasertib 0.057 | [2] -0.001 | epoxomicin 0.095 | [3] -0.017 | [4] 0.008 | [5] 0.046 | rosiglitazone 0.025 | [6] 0.03 | [7] 0.094 | saracatinib 0.057 | sotrastaurin 0.023 | alvocidib 0.018 | Tubastatin A 0.013 | [8] 0.052 | defactinib 0.055 | rucaparib -0.055 | [9] 0.033 | encorafenib 0.02 | [10] -0.029

CCNB1 (UniProt P14635)
Chain of UniProt P14635 (P14635 whole entry, looked up): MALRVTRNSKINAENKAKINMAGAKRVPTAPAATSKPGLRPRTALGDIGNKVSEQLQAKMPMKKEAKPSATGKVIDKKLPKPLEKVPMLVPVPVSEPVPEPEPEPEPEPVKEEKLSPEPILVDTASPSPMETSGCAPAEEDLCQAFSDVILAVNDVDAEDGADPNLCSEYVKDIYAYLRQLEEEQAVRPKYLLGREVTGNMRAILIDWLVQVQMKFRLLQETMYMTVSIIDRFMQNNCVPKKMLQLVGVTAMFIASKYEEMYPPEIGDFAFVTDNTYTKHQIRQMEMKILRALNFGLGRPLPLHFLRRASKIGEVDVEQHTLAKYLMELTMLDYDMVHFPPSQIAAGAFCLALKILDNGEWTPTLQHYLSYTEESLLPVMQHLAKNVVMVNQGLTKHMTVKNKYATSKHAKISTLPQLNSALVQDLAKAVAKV
inactive: [1] 0.023 | volasertib 0.026 | [2] -0.027 | epoxomicin 0.083 | [3] -0.007 | [4] -0.004 | [5] 0.012 | rosiglitazone 0.017 | [6] -0.043 | [7] -0.032 | saracatinib -0.005 | sotrastaurin 0.02 | alvocidib -0.006 | Tubastatin A -0.018 | [8] -0.051 | defactinib -0.065 | rucaparib -0.025 | [9] -0.034 | encorafenib -0.002 | [10] 0.035

CDK5 (UniProt Q00535)
Chain of UniProt Q00535 (Q00535 whole entry, looked up): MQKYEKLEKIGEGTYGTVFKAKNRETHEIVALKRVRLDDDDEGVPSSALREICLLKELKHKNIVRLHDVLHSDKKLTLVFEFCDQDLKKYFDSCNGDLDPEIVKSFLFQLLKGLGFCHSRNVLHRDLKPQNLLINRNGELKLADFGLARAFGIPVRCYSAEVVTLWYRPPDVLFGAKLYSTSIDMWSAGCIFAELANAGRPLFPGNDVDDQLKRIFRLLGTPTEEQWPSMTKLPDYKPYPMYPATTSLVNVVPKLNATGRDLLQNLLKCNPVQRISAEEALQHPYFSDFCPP
inactive: [1] -0.087 | [2] 0.095 | epoxomicin 0 | [3] 0.004 | [4] -0.039 | [5] 0.002 | rosiglitazone 0.041 | [6] -0.014 | [7] 0.025 | saracatinib -0.008 | sotrastaurin 0.094 | alvocidib 0.142 | Tubastatin A -0.013 | [8] 0.029 | defactinib 0.143 | rucaparib 0.05 | [9] 0.006 | encorafenib 0.049 | [10] -0.042
active: volasertib -0.259

COMT (UniProt P21964)
Chain of UniProt P21964 (P21964 whole entry, looked up): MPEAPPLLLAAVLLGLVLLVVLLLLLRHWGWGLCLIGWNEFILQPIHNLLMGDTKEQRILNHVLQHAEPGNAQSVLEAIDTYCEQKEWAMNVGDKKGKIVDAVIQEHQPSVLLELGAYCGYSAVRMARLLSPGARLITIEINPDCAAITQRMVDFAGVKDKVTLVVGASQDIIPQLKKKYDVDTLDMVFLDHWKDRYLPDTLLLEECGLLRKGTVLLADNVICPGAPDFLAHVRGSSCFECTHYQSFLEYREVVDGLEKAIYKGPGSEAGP
inactive: [1] 0.013 | volasertib 0.073 | [2] 0.01 | epoxomicin -0.023 | [3] -0.021 | [4] -0.01 | [5] 0.005 | rosiglitazone 0.039 | [6] -0.11 | [7] 0.142 | saracatinib -0.046 | sotrastaurin 0.109 | alvocidib 0.004 | [8] 0.008 | defactinib -0.006 | rucaparib -0.018 | [9] 0.029 | encorafenib -0.039 | [10] -0.09
active: Tubastatin A 0.4

CETN3 (UniProt O15182)
Chain of UniProt O15182 (O15182 whole entry, looked up): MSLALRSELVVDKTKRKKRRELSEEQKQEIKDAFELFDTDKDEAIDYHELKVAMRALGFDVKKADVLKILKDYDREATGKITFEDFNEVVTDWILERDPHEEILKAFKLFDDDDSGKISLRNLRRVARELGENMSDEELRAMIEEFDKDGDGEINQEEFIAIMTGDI
inactive: [1] 0.037 | volasertib -0.028 | [2] 0.006 | epoxomicin 0.042 | [3] 0.032 | [4] -0.014 | [5] -0.043 | rosiglitazone 0.032 | [6] -0.013 | saracatinib -0.027 | sotrastaurin -0.022 | alvocidib 0.013 | Tubastatin A 0.015 | [8] 0.128 | defactinib -0.008 | rucaparib -0.006 | [9] -0.003 | encorafenib -0.021 | [10] 0.082
active: [7] -0.287

CDK12 (UniProt Q9NYV4)
Chain of UniProt Q9NYV4 (Q9NYV4 whole entry, looked up): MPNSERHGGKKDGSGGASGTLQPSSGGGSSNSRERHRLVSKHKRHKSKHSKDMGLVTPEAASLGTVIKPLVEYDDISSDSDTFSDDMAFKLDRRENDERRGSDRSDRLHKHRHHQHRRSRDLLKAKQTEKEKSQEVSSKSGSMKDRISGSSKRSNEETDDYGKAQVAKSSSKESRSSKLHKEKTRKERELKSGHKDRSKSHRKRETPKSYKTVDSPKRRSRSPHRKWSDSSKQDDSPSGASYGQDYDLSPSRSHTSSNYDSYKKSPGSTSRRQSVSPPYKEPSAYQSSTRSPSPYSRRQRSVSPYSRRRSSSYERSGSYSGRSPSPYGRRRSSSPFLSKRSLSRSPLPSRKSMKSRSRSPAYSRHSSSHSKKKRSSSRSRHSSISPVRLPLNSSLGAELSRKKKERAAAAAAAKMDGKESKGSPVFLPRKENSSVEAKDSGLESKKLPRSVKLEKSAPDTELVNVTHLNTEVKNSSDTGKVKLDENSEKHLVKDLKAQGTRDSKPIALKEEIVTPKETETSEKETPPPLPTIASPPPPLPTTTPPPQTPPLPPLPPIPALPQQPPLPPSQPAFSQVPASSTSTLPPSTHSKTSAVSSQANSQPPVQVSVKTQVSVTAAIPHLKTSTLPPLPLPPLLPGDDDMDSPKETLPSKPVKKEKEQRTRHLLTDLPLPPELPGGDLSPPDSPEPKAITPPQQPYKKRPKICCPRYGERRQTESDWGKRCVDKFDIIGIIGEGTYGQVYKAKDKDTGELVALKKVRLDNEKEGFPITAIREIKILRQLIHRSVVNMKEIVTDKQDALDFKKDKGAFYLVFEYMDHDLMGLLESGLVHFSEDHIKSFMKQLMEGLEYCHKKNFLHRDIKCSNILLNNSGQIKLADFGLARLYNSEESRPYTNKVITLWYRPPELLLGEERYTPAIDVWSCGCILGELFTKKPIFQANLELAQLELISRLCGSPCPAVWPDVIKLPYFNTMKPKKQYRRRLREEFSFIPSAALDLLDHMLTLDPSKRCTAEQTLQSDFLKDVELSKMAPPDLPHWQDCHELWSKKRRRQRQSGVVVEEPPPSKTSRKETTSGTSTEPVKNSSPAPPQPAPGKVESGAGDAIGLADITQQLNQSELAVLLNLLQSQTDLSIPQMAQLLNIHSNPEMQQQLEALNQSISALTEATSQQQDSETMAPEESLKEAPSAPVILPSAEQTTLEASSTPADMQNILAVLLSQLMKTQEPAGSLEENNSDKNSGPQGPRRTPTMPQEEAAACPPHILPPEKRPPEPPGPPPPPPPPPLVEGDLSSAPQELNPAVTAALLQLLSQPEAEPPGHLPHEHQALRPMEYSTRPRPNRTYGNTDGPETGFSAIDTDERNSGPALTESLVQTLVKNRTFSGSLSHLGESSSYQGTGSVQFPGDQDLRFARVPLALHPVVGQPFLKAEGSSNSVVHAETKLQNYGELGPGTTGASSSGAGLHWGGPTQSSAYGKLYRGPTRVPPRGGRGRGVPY
inactive: [1] 0.147 | volasertib 0.237 | [2] 0.016 | epoxomicin -0.363 | [3] -0.005 | [4] 0.041 | [5] -0.027 | rosiglitazone -0.101 | [6] 0.392 | [7] -0.102 | saracatinib -0.113 | sotrastaurin -0.406 | alvocidib 0.122 | Tubastatin A 0.165 | [8] -0.309 | defactinib -0.052 | rucaparib 0.072 | [9] 0.003 | encorafenib 0.09 | [10] 0.157
